# Hits are enriched below; roughly 19% of the tested compounds scored in any of these assays.
# IL-1B inflam inh: inflammasome signaling inhibition, IL-1 beta readout | activity change, % at 57.5 µM | actives 4.7% (n = 360,000) | THP-1 LPS/ATP IL-1B secretion, AlphaLISA, 16 h; stronger effect = lower value | AID 743279; in the data active = activity change below about -50%; inconclusive = mostly about -30% to -49%
#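 THP-1 cells pretreated 1 hr with compounds (up to 57.5 uM final), then stimulated with LPS (250 ng/mL final) plus ATP (1.25 mM final); secreted IL-1B measured by AlphaLISA after 16 hr, decreased signal indicating inhibition.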
# HT1080NT lethal: kills 2HG-producing HT-1080-NT fibrosarcoma cells. HT-1080-NT fibrosarcoma viability, CellTiter-Glo ATP luminescence, 48 h. Potency, µM (titrated, usually from 46.1 µM), inactives show at the top dose activity, negative = less viability, usual class: cytotoxic. AID 686970. actives 1.6% (n = 360,000);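 also: NT is the 2HG producing partner of a matched IDH1 knockdown line; potency is read from the fitted curve at half-maximal effect; 0% = DMSO-treated cells and -100% = media-only wells without cells; nearly all actives have a fitted effect of over 55% in size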
#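 Viability of the 2HG-overproducing fibrosarcoma line after 48 hours of compound exposure at 37 degrees C was determined by luminescence with CellTiter-Glo, and concentration-effect curves were then fitted and categorized.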
# HT1080 IDH1KD tx: toxicity to HT-1080 IDH1 knockdown cells (counter line); HT-1080 IDH1 knockdown viability, ATP luminescence, 48 h; Potency, µM (titrated, usually from 46.1 µM), without a hit: at the highest dose activity, negative = toxicity, actives largely listed as cytotoxic; actives 2% (n = 360,000);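 also: potency is read from the fitted curve at half-maximal effect; 0% = DMSO wells and -100% = cell-free medium wells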
#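 Knockdown cells (IDH1KD HT-1080) received compounds 2 h after plating at 750 cells/well and were kept 48 h at 37 °C in 5% FBS RPMI. A CellTiter-Glo luminescence read gave % activity for curve fitting.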
# DT40 TDP1 no CPT: qHTS for Inhibitors of human tyrosyl-DNA phosphodiesterase 1 (TDP1): qHTS in cells in absence of CPT; DT40 Tdp1-/- hTDP1 cells, no CPT, ATP luminescence, 48 h; Potency, µM (top dose mostly 46.2 µM), without a hit: at the top dose activity change, negative = growth inhibition, most hits filed as inhibitors; actives 15% (n = 420,000); also: potency is read from the fitted curve at half-maximal effect; nearly all actives have a fitted effect of over 55% in size
#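 Readout: luminescence from CellTiter-Glo after 30 min in the dark at RT. Cells: DT40 Tdp1-/- with stable hTDP1, 400/well. Exposure: compounds alone, ≥48 hr, 37 °C.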
# DT40 TDP1 CPT: DT40-hTDP1 cell growth loss with CPT; Potency, µM (doses to about 46.2 µM), inactives show at the top dose activity change, negative = growth inhibition, actives largely listed as inhibitors; AID 686979; actives 12% (n = 420,000); chicken DT40 Tdp1-/-;hTDP1 cells + 20 nM CPT, ATP luminescence, 48 h; also: potency is read from the fitted curve at half-maximal effect; nearly all actives have a fitted effect of over 55% in size
#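 Chicken DT40 Tdp1-/- cells complemented with human TDP1, 400 cells/well, exposed to compounds plus 20 nM camptothecin for at least 48 h at 37 C; viability read as ATP content by CellTiter-Glo luminescence.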
# An asterisk follows results filed as active; ? = inconclusive; nt = no result shown. Unless noted, calls follow the shape of the dose curve; as a rule, active = well fitted curve in the direction sought with a large enough effect; inconclusive = small, poorly fitted or top-dose-only effect, or another doubt; inactive = no such curve, though single readings can be large; an effect the other way counts as inactive or inconclusive. Unless noted, % is scaled to controls: 0 for no effect and ±100 for the full control effect.
SMILES,IL-1B inflam inh,HT1080NT lethal,HT1080 IDH1KD tx,DT40 TDP1 no CPT,DT40 TDP1 CPT
CS(=O)(=O)Nc1cccc(NC(=O)c2ccc(-n3ccnc3)c3ccoc23)c1,-27.5,13.0%,6.5%,14.6µM*,13µM*
CCOc1ccc(NC(=O)CN(C)C(=O)c2ccc(N3CCCCCC3)c([N+](=O)[O-])c2)cc1OCC,-1.2,4.4%,0.1%,23.1µM*,?
COc1ccccc1CNC(=O)c1ccc2c(c1)N(Cc1cccc(C)c1)C(=O)c1ccccc1S2(=O)=O,nt,nt,nt,-26.6%,?
COc1cc(C[C@H](C)[C@H](C)Cc2ccc3c(c2)OCO3)ccc1O,-12.5,0.5%,5.5%,?,?
O=c1c(CCc2ccccc2)nc2cnc(N3CCOCC3)nc2n1Cc1cccs1,nt,nt,nt,-10.8%,-28.7%
CCCC(=O)Nc1cccc(-c2nc3ncccc3o2)c1,nt,nt,nt,-20.3%,-14.4%
Oc1ccc(C[C@@H](CN2CCC[C@@H]2CN2C(=S)NC[C@@H]2Cc2ccccc2)N2C[C@H](Cc3ccccc3)N(CCc3ccccc3)C2=S)cc1,-17.0,-16.2%,-4.4%,18.4µM*,16.4µM*
O=C(Cc1ccccc1)N1CCCC(c2nc(-c3ccc(S(=O)(=O)N4CCCC4)cc3)no2)C1 (stereo unspecified),-71.5*,-6.8%,6.0%,?,?
CC(=O)Nc1sc(N/N=C\c2ccccc2)nc1-c1cccs1,-17.2,0.2%,0.8%,?,-26.9%
O=C(c1cccc(S(=O)(=O)N2CCc3ccccc32)c1)N1CCN(c2ccccn2)CC1,-11.7,?,9.2µM*,23.1µM*,?
COc1ccc(/C(C)=N/OCC(=O)Nc2nc3ccccc3s2)cc1,-1.0,0.3%,-0.4%,-23.8%,-4.1%
C/C(CC(C)(C)c1ccccc1)=N\NS(=O)(=O)c1ccccc1,14.5,11.2%,7.5%,-6.1%,7.0%
COc1cc(-c2nc3ccc4ccccc4c3c3c2CCC3)cc(OC)c1O,-4.2,?,?,16.4µM*,20.6µM*
C#CCN(Cc1ccco1)C(=O)c1ccc(OC2CCN(Cc3ccccn3)CC2)cc1,-13.4,-0.5%,-1.2%,?,18.4µM*
O=C(Nc1cc([N+](=O)[O-])c2[nH]c(=O)c3ccccc3c2c1)C(F)(F)F,-4.9,-2.1%,?,1.84µM*,0.291µM*
CCOc1ccc(NC(=O)CC2C(=O)N(c3ccccc3)C(=O)N2C2CCCC2)cc1 (stereo unspecified),nt,nt,nt,-10.8%,?
COC1=C(OC)C(=O)C(C/C=C(\C)CC/C=C(\C)CC/C=C(\C)CC/C=C(\C)CC/C=C(\C)CC/C=C(\C)CC/C=C(\C)CC/C=C(\C)CC/C=C(\C)CCC=C(C)C)=C(C)C1=O,nt,nt,nt,5.0%,5.6%
COC(C[C@@H]1O[C@H]1C(=O)COCc1ccccc1)OC,14.9,7.5%,7.1%,20.6µM*,16.4µM*
Cc1ccc(C)c(Nc2nc3ccc(C)cc3n3cnnc23)c1,61.0,2.2%,9.9%,?,1.8%
Cc1cccc(Cn2c(CNS(=O)(=O)c3ccc(C(C)C)cc3)nc3cccnc32)c1,nt,nt,nt,14.6µM*,?
O=C(NCCc1ccccc1)C(c1cccs1)N(C(=O)c1csnn1)C1CC1 (stereo unspecified),-7.8,1.0%,-4.2%,-28.4%,?
COC(=O)c1cc(S(=O)(=O)NCCCN2CCCC2=O)cn1C,17.3,5.5%,10.7%,22.3%,1.0%
Cc1ccc(NC(=O)CSc2nc3c(c(=O)[nH]2)CCC3)cc1Cl,nt,nt,nt,-21.5%,-27.0%
Cc1cc(C(=O)NNC2CC(=O)N(c3ccc4ccccc4c3)C2=O)c(C)o1 (stereo unspecified),5.9,8.4%,3.1%,7.1%,0.0%
CCOC(=O)C1CCC(CN(Cc2c(Cl)cccc2Cl)S(=O)(=O)c2ccc(Cl)cc2)CC1 (stereo unspecified),nt,nt,nt,20.6µM*,?
SMILES,IL-1B inflam inh,HT1080NT lethal,HT1080 IDH1KD tx,DT40 TDP1 no CPT,DT40 TDP1 CPT
CC/C(=N\NC(=S)Nc1cc(C)ccc1C)c1ccc(OC(F)F)cc1,0.0,-11.4%,-19.2%,16.4µM*,?
COc1ccccc1CNC(=O)CSCc1nc(-c2ccc(OC)c(OC)c2)oc1C,nt,nt,nt,18.4µM*,?
Cc1cccc(NC(=O)c2nc[nH]c2C(=O)N(C)Cc2ccccc2)c1,-5.7,2.9%,12.8%,?,?
CC(O)(P(=O)(O)O)P(=O)(O)O,-5.9,?,12.2%,-4.4%,-0.3%
CSc1cccc(NC(=O)c2cccc(N3CCCS3(=O)=O)c2)c1,nt,nt,nt,18.4µM*,?
CCOc1ccccc1C1c2cc3c(cc2OC(C)(N2CCCC2)C1C)OCO3 (stereo unspecified),9.1,-2.9%,-14.2%,-11.9%,26.8%
Cc1ccc2c(c1)-c1c(ssc1=S)C(C)(C)N2C(=O)c1ccco1,-56.8*,?,?,16.4µM*,?
COc1cc(OC)c(/C=C/c2cc[n+](C)c3ccccc23)c(OC)c1,nt,nt,nt,0.447µM*,0.501µM*
COc1ccc(C2CC(O)(c3ccccc3)Oc3cc(OC)c(OC)c(OC)c32)cc1 (stereo unspecified),-0.3,-23.4%,-21.3%,?,?
Cc1ccc(NC(=O)C2CCN(C(=O)NCc3ccccc3)CC2)cc1C,16.8,2.7%,-0.5%,-22.0%,0.3%
COc1ccc(C=C(C(=O)c2ccccc2)c2ccccc2)cc1,5.8,-30.9%,-0.7%,?,?
CN(C(=O)c1cccc(NC(=O)Cc2cccc([N+](=O)[O-])c2)c1)C1CCCC1,nt,-12.1%,-12.2%,?,18.4µM*
C/C(=N/NC(=O)c1nnn(-c2nonc2N)c1COc1ccccc1)c1ccc(O)cc1,-26.3,-22.6%,-20.9%,-3.2%,-26.3%
COc1ccccc1NC(=O)CSc1oc(-c2ccco2)nc1S(=O)(=O)c1ccc(C)cc1,nt,nt,nt,?,23.1µM*
CC(C)Cn1c(O)c(/C=C2\C=NN=C2c2ccccc2)sc1=S,-88.8*,-17.2%,2.7%,?,?
Cc1cc[n+](CC(=O)c2ccc(NC(=O)c3ccccc3)cc2)c2ccccc12,?,?,-20.5%,3.66µM*,8.2µM*
Cc1cccc(C(=O)OCC(=O)N2CCC(c3ccccc3)=N2)c1O,-8.3,13.1%,6.4%,-24.6%,7.2%
Cc1cc(C)c(NC(=O)CNC(=O)c2ccc3c(=O)n4c(nc3c2)CCC4)c(C)c1,-18.0,-3.7%,1.9%,-20.1%,1.1%
C[C@H](CO)N1C[C@H](C)[C@@H](CN(C)C(=O)NC2CCCCC2)Oc2c(NC(=O)c3ccncc3)cccc2C1=O,6.4,9.0%,14.6%,-4.6%,5.3%
Cc1ccc(S(=O)(=O)Oc2ccccc2[N+](=O)[O-])cc1,-11.9,-3.6%,-4.5%,?,-1.7%
Clc1ccc(-c2nc3ccccc3n2OCc2ccccc2)cc1,11.0,2.0%,3.1%,20.6µM*,20.6µM*

# Bioassay records: PubChem, National Center for Advancing Translational Sciences (NCATS)
